# According to ChEMBL document CHEMBL4808148, “HDAC6 screening dataset using tau-based substrate in an enzymatic assay yields selective inhibitors and activators” (2021):
# About 150 (2.7%) of roughly 5,600 compounds showed an effect of 50% or more. This excerpt belongs to a sample that is enriched for strong results.
# Biological target: T1, Protein deacetylase HDAC6 (Homo sapiens) (UniProt Q9UBN7)
# T1 sequence (whole entry): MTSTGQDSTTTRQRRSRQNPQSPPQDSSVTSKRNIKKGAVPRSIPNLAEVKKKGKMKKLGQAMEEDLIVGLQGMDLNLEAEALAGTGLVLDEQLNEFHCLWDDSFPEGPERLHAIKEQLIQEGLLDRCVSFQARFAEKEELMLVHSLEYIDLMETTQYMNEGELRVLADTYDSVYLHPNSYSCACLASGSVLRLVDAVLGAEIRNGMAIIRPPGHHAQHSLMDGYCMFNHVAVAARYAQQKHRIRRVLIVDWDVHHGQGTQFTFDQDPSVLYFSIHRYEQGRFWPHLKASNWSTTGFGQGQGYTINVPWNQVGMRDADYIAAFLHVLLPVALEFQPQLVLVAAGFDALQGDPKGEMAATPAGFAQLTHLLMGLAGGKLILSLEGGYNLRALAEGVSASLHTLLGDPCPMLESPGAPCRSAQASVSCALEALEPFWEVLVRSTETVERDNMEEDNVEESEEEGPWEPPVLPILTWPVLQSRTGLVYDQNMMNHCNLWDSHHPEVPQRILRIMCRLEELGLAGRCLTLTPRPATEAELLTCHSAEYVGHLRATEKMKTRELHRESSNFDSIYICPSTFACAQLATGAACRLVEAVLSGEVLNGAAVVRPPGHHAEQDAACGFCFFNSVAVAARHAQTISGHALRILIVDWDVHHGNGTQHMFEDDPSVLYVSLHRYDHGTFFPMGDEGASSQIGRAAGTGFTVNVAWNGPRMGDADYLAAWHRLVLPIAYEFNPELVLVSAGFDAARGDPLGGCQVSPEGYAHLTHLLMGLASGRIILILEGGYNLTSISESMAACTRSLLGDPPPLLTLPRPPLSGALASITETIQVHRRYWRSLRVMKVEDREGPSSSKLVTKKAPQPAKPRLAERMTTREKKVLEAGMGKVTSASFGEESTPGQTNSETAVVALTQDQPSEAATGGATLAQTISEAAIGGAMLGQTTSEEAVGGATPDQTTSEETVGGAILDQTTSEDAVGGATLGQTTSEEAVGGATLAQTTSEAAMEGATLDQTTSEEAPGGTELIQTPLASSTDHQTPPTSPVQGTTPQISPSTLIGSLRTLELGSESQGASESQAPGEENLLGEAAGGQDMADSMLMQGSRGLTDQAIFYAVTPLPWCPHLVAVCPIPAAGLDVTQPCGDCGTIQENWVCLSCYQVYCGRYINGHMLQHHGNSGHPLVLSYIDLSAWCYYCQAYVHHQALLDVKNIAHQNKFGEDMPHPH
# Conditions: at 10 µM
row,Compound,inhibition [%]
1,CCN(c1ccccc1)c1cc(NC)[n+](C)c(C)n1,-1.77
2,CC/C(=C(\c1ccc(OCCN(C)C)cc1)c1cccc(O)c1)c1ccccc1,-4.47
3,CS(=O)(=O)c1ccc(Oc2cc(F)cc(C#N)c2)c2c1[C@H](O)C(F)(F)C2,-4.01
4,N#Cc1c[nH]c2c(C(=O)N3CCN(CCc4ccc(F)cc4)CC3)cccc12,4.22
5,O=C1NC(=O)/C(=C/c2ccc3c(c2)OC(F)(F)O3)S1,-1.91
6,COc1ccc(C[C@@H](C)[C@@H](C)Cc2ccc(OC)c(OC)c2)cc1OC,-2.57
7,O=C(O)/C=C/c1ccc(O)c(O)c1,-0.33
8,N=C(N)Nc1ccc(Cl)cc1,0.23
9,O=C(O)Cc1cc2ccccc2nc1C(=O)O,6.45
10,CCNC(=O)/C=C/c1cccc(Br)c1,11.1
11,COc1ccc2[nH]c(SCc3ncc(C)c(OC)c3C)nc2c1,7.26
12,CNC(=O)c1c(C)oc2cc(Oc3ncnc4cc(OC)c(OC)cc34)ccc12,14.7
13,Nc1cc2c3ccccc3ccc2c2ccccc12,23.6
14,C#Cc1cccc(Nc2ncnc3cc(OCCOC)c(OCCOC)cc23)c1,1.06
15,N[C@@H](CCC(=O)O)C(=O)O,-3.62
16,CC(=O)CC(=O)O,-2.94
17,Cc1ccnc(NS(=O)(=O)c2ccc(N)cc2)n1,-3.6
18,CCCn1c(=O)[nH]c2nc(-c3ccc(S(=O)(=O)O)cc3)[nH]c2c1=O,1.08
19,C[C@@H]1CC(=O)c2c(ccc3c2C(=O)c2cccc(O)c2C3=O)C1,77.5
20,COc1cc(/C=C/c2ccc(OC)cc2OC)cc(OC)c1,19.4
21,COc1ccc(-c2cc(=O)c3c(O)cc(O[C@@H]4O[C@H](CO[C@@H]5O[C@@H](C)[C@H](O)[C@@H](O)[C@H]5O)[C@@H](O)[C@H](O)[C@H]4O)cc3o2)cc1O,8.42
22,O=C(O)COc1ccc(/C=C2\SC(=O)NC2=O)cc1,95
